In PubChem BioAssay:
“And” between values parts separate entries of the source, which are not always exact repeats. Identical values can stand only once. Some structures have more than one record in an assay (separate samples or runs), and their calls can disagree. The source made the active and inactive calls. Unless noted, how the calls were made is not given here.

Tests used:
[1] = test system: Wnt5a (protein binding on small-molecule microarray); test: Wnt5a binders on small-molecule microarray, primary screen, biophysical, 635/667 nm fluorescence (AID 1142); details: 635 nm fluorescence, higher = more signal;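 further: fluorescence read at 667 nm with signal to noise per printed feature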
[2] = cell viability in Huh7 cells, primary screen, cytotoxicity control for HCV replication inhibitor project, CellTiter-Glo luminescence, basal, 48 h (AID 1143); details: Huh7 HCV replicon, higher = more signal, called active from +8 up or from −8 down;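 further: Huh7 hepatoma cells carrying a hepatitis C replication reporter with no stimulus; test concentration not given here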
[3] = P. aeruginosa biofilm formation inhibitors, primary screen, PAO1 strain, BacTiter-Glo luminescence, LB-PBS (AID 1144); details: 12 h, higher = more signal
[4] = CREB reporter modulators without forskolin, primary screen, cell-based, PC12, CRE-LacZ reporter, unstimulated (AID 1145); details: no forskolin, luminescence, 4.5 h, higher = more signal, called active from +8 up or from −8 down
[5] = CREB reporter modulators under forskolin, primary screen, cell-based, PC12, CRE-LacZ reporter, forskolin-stimulated (AID 1146); details: luminescence, 4.5 h, higher = more signal, called active from +8 up or from −8 down;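 further: PC12 cells with 6xCRE LacZ reporter stimulated by forskolin 10 µM; beta-galactosidase reporter signal reflecting CREB driven transcription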
[6] = target: Streptavidin (Streptomyces avidinii) (UniProt P22629); test: streptavidin binders on small-molecule microarray, primary screen, artefact control for SMM compound annotation, biophysical, 635/667 nm fluorescence (AID 1147); details: streptavidin binding, higher = more signal;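 further: signal reflects streptavidin binding to arrayed compounds as a control protein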
[7] = small-molecule binders of probe aInhba, primary screen, biochemical, small-molecule microarray, 635/667 nm fluorescence (AID 1148); details: higher = more signal;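 further: score merges 667nm spot fluorescence with signal-to-noise for antibody binding to printed compounds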
Torsin-1A (Homo sapiens) [8] = target: Torsin-1A (Homo sapiens) (UniProt O14656); test: torsin A binders from cell lysate, primary screen, small-molecule microarray, wild-type, 635/667 nm (AID 1149); details: COS7 hTOR1A-WT lysate, 635 nm fluorescence, higher = more signal
Torsin-1A (Homo sapiens) [9] = target: Torsin-1A (Homo sapiens) (UniProt O14656); test: small-molecule binders of mutant TOR1A in lysate, primary screen, cell lysate, small-molecule microarray, COS7 lysate, 635/667 nm fluorescence (AID 1150); details: COS7 hTOR1A mutant lysate, 635 nm fluorescence, higher = more signal;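 further: score pools 667 nm emission and signal to noise measuring lysate protein binding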
[10] = test system: Sonic hedgehog protein (Shh); test: small-molecule binders of Shh protein, primary screen, biochemical, small-molecule microarray, 635/667 nm fluorescence (AID 1151); details: small-molecule microarray binding, 635 nm fluorescence; higher = more signal;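 further: Shh protein binding to compounds spotted on small-molecule microarray slides; score combines spot fluorescence intensity with signal-to-noise across triplicate slides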
[11] = E. coli DRC41 culture turbidity changes, primary screen, E. coli filamentation inducer project, strain DRC41, OD650, 48 h (AID 1152);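 further: E. coli MC1000 strain DRC41 lacking acrAB efflux pump and sulA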; details: E. coli DRC41 (acrAB sulA), higher = more signal, called active from +8 up or from −8 down
[12] = small-molecule binders of probe aLefty1, primary screen, biochemical, small-molecule microarray, 635/667 nm fluorescence (AID 1153); details: higher = more signal;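 further: score merges spot fluorescence with signal-to-noise ratio from the scanned slide images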
[13] = PSAC antagonists in infected red cells, primary screen, cell-based, P. falciparum Indochina, OD700, 1 h (AID 1154); details: P. falciparum Indochina infected RBC osmotic lysis, higher = more signal, called active from +8 up or from −8 down
[14] = PSAC antagonists in infected red cells, primary screen, cell-based, P. falciparum Indochina, OD700, 2 h (AID 1155);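 further: lysis reports solute entry through the parasite surface anion channel PSAC; channel blockers reduce lysis of infected cells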; details: P. falciparum Indochina infected erythrocytes, osmotic lysis OD700; higher = more signal, called active from +8 up or from −8 down
[15] = osmotic lysis modulators in infected erythrocytes, primary screen, PSAC antagonist project, cell-based, P. falciparum Indochina, OD700, 3 h (AID 1156); details: higher = more signal, called active from +8 up or from −8 down
[16] = PSAC antagonists in infected red cells, primary screen, cell-based, P. falciparum Indochina, OD700, 18 h (AID 1157); details: P. falciparum Indochina infected erythrocytes, osmotic lysis OD700, 18 h; higher = more signal, called active from +8 up or from −8 down
[17] = modulators of S6 phosphorylation in cells, primary screen, cell-based, A549, cytoblot, luminescence, serum-stimulated (AID 1158); details: A549 phospho-S6 cytoblot, 5 h, higher = more signal;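 further: serum-stimulated A549 lung adenocarcinoma cells; signal is phosphorylated S6 detected by cytoblot immunostaining with HRP secondary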
[18] = target: NADPH oxidase 2 (Homo sapiens) (UniProt P04839); test: NOX2-dependent H2O2 signal modulators, primary screen, NOX inhibitor project, cell-based, HEK293-NOX2, PMA-stimulated, Amplex Red fluorescence (AID 1159); details: 45 min, higher = more signal, called active from +8 up or from −8 down; further: test concentration not given here
[19] = target: NADPH oxidase 4 (Homo sapiens) (UniProt Q9NPH5); test: NOX4-dependent H2O2 signal modulators, primary screen, NOX inhibitor project, cell-based, HEK293-NOX4, tetracycline-induced, Amplex Red fluorescence (AID 1160); details: 45 min, higher = more signal, called active from +8 up or from −8 down
[20] = target: NADPH oxidase 5 (Homo sapiens) (UniProt Q96PH1); test: NOX5-dependent H2O2 signal modulators, primary screen, NOX inhibitor project, cell-based, HEK293-NOX5, Amplex Red fluorescence (AID 1161); details: HEK293-NOX5, ionomycin, 45 min, higher = more signal
Sequence of NADPH oxidase 5 (Homo sapiens) (Q96PH1 whole entry, looked up): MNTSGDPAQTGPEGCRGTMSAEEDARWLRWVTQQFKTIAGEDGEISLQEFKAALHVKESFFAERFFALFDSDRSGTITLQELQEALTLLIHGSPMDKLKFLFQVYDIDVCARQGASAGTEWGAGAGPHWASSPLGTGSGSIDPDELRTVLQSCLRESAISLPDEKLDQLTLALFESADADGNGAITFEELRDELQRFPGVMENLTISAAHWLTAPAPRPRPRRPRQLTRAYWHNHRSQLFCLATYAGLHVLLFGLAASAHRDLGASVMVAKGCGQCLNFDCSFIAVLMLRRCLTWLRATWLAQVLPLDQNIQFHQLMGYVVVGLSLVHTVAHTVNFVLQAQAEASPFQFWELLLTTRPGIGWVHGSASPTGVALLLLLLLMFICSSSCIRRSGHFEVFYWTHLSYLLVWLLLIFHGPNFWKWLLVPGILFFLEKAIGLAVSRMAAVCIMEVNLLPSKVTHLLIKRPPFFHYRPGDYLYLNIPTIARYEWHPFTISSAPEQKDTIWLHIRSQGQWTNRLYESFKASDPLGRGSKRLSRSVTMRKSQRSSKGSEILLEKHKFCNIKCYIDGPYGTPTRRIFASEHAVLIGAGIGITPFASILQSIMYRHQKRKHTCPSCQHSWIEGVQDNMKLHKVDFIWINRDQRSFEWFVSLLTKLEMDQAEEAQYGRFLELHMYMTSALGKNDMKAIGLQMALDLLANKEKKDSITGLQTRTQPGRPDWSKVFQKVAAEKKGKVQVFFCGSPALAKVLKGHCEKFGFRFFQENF

Sequence of Streptavidin (Streptomyces avidinii) (P22629 whole entry, looked up): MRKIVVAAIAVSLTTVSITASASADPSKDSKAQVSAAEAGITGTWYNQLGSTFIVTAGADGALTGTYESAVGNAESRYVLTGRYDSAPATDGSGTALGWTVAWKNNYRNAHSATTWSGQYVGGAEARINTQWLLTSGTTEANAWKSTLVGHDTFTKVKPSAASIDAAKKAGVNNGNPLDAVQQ
Sequence of Torsin-1A (Homo sapiens) (O14656 whole entry, looked up): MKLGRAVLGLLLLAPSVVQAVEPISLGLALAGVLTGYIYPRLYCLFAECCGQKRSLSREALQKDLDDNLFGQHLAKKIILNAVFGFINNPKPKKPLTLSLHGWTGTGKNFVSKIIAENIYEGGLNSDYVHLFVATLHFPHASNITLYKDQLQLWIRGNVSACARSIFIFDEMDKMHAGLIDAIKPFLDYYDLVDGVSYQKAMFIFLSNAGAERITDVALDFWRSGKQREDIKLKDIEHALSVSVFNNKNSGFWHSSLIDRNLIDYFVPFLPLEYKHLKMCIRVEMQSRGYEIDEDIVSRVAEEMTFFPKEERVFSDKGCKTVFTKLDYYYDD
Sequence of NADPH oxidase 4 (Homo sapiens) (Q9NPH5 whole entry, looked up): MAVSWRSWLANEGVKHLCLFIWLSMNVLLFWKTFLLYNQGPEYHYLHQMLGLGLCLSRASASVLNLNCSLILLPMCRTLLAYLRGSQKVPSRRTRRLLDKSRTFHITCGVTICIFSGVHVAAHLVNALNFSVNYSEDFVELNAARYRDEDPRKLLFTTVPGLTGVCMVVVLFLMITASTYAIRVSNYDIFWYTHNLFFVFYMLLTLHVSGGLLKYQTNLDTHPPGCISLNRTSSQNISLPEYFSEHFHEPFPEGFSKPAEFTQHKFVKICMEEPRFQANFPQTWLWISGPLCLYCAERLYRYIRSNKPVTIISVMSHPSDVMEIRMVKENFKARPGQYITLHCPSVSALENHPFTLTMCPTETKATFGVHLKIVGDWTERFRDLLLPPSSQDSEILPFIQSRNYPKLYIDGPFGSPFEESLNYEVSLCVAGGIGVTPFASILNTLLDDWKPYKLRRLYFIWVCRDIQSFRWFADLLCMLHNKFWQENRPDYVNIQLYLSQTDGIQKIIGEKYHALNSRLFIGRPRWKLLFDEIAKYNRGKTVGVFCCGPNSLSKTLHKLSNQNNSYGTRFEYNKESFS
Sequence of NADPH oxidase 2 (Homo sapiens) (P04839 whole entry, looked up): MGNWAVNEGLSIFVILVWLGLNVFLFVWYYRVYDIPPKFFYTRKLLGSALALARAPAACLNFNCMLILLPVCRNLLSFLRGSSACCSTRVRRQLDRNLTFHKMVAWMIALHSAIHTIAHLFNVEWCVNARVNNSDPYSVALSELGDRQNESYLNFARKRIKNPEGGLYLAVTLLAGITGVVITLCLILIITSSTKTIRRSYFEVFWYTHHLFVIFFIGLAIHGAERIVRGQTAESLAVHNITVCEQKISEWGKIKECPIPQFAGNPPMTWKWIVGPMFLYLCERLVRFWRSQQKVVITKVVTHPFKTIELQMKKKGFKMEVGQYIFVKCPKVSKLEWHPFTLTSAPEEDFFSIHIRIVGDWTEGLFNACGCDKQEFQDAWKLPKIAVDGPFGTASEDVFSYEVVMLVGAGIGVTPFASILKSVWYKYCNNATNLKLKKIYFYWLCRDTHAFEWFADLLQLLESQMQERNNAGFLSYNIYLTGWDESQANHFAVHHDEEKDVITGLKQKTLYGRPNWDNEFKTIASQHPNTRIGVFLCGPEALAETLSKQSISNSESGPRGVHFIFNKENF

Compound | composite z-score [1] | z-score [2] | z-score [3] | z-score [4] | z-score [5] | composite z-score [6] | composite z-score [7] | composite z-score (Torsin-1A (Homo sapiens) [8]) | composite z-score (Torsin-1A (Homo sapiens) [9]) | composite z-score [10] | z-score [11] | composite z-score [12] | z-score [13] | z-score [14] | z-score [15] | z-score [16] | z-score [17] | z-score [18] | z-score [19] | z-score [20]
C[C@@H]1CC[C@H]2C(=O)N3[C@@H](CC[C@@H](C)[C@@H]3c3ccc(-c4ccco4)cc3)C(=O)N2[C@H]1c1ccc(-c2ccco2)cc1 | 0.178 and 0.544 | 0.234 (inactive) and 0.563 (inactive) | 0.598 (inactive) | -0.165 (inactive) and 0.651 (inactive) | 0.371 (inactive) and -0.248 (inactive) | 1.33 and 2.14 | 0.0006 and 0.0895 | 0.967 and 2.1 | 0.411 and 1.47 | 1.44 and 1.19 | -0.581 (inactive) and 0.529 (inactive) | 0.0927 and 0.38 | 0.91 (inactive) and 0.469 (inactive) | -0.0315 (inactive) and -0.262 (inactive) | 0.0919 (inactive) and 1.71 (inactive) | -0.364 (inactive) and -0.853 (inactive) | -0.146 and -0.115 | 0.331 (inactive) and 0.931 (inactive) | -1.03 (inactive) and 0.685 (inactive) | -0.273 and -1.03
CC(C)OC(=O)C=C1C[C@@H](c2ccccc2)O[C@@H](c2ccccc2)O1 | 0.706 and 0.731 | -1.4 (inactive) and -2.03 (inactive) | -0.804 (inactive) and -1.18 (inactive) | 0.836 (inactive) and -0.0879 (inactive) | -0.127 (inactive) and 3.16 (inactive) | 1.35 and 1.85 | 0.122 and 0.234 | 1.55 and 1.19 | 1.57 and 1.46 | 1.67 and 0.885 | 0.676 (inactive) and 0.585 (inactive) | -0.0984 and 0.149 | 15.2 (active) and 23.2 (active) | 1.94 (inactive) and 5.46 (inactive) | 0.369 (inactive) | 1.03 (inactive) and 1.37 (inactive) | -0.104 and -0.0136 | -0.124 (inactive) and -0.0606 (inactive) | -0.00431 (inactive) and -1.01 (inactive) | -0.39 and -0.392
C=CCN(CCCCC)C(=O)C(c1cccs1)N(C(=O)/C=C\C(=O)O)c1ccc(CCO)cc1 (stereo not given) | -0.909 and -0.947 | 0.162 (inactive) and 0.193 (inactive) | 0.0224 (inactive) and -0.188 (inactive) | 0.459 (inactive) and 0.597 (inactive) | -0.343 (inactive) and -0.244 (inactive) | -1.72 and -1.16 | -0.331 and -0.0021 | -2.38 and -1.69 | -1.96 and -1.51 | -0.975 and -0.587 | 0.539 (inactive) and 0.137 (inactive) | -0.147 and -0.15 | 0.0722 (inactive) and -0.629 (inactive) | 0.181 (inactive) and -0.255 (inactive) | -0.533 (inactive) and -0.741 (inactive) | 0.0113 (inactive) and 0.0094 (inactive) | 0.0901 and -0.111 | 0.259 (inactive) and -0.0131 (inactive) | -0.6 (inactive) and -0.665 (inactive) | 0.614 and 0.19
CC(C)=NOCc1ccc(-c2cn([C@@H]3COC[C@H]3O)nn2)cc1 | 0.184 | 0.164 (inactive) | 1.08 (inactive) | 1.47 (inactive) | 0.607 (inactive) | 0.562 | -0.128 | 0.538 | 0.162 | 0.169 | 0.164 (inactive) | -0.245 | 11.2 (active) | 0.536 (inactive) | -0.725 (inactive) | 0.296 (inactive) | -0.119 | 0.606 (inactive) | 0.0519 (inactive) | -0.388
C=CCN1C(=O)[C@]2(O[C@H](CCn3cc(CCO)nn3)[C@@H]([Si](C)(C)c3ccc(OC)cc3)[C@@H]2C)c2cc(N3C(=O)c4cccc5cccc3c45)ccc21 | 0.684 and 0.279 | -8.04 (active) and -7.97 (inactive) | -0.475 (inactive) and -0.111 (inactive) | 29.7 (active) and 37.9 (active) | -4.15 (inactive) and -3.89 (inactive) | 0.377 and 0.732 | -0.0719 and -0.0986 | 0.317 and 0.0769 | 0.398 and 0.254 | 1.21 and 1.38 | 0.833 (inactive) and -0.342 (inactive) | -0.0536 and 0.188 | 24.1 (active) | 9.07 (active) and 8.54 (active) | -0.152 (inactive) and -1.17 (inactive) | 2.04 (inactive) and 1.7 (inactive) | 1.04 and 0.347 | 0.823 (inactive) and 1.03 (inactive) | 0.265 (inactive) and 0.624 (inactive) | -0.371 and -0.152
COC(=O)[C@@]1(Cc2ccc(OC)cc2)[C@H]2c3cc(C(=O)N(C)C)n(Cc4ccc(O)c(OC)c4)c3C[C@H]2CN1C(=O)c1ccccc1 | 0.0905 and 0.294 | -1.03 (inactive) and -2.86 (inactive) | 0.209 (inactive) and 0.769 (inactive) | 0.583 (inactive) and 0.197 (inactive) | 0.217 (inactive) and -0.742 (inactive) | 1.09 and 0.758 | 0.293 and 0.714 | 0.934 and 0.0765 | 0.692 and 0.318 | 1.02 and -0.291 | -0.583 (inactive) and -1.09 (inactive) | 0.0913 and 0.661 | 7.35 (inactive) and 6.71 (inactive) | 0.45 (inactive) and 1.11 (inactive) | 2.07 (inactive) and 1.63 (inactive) | 0.642 (inactive) and 1.38 (inactive) | 0.217 and 0.749 | -1.99 (inactive) and 0.285 (inactive) | -6.68 (inactive) and 1.16 (inactive) | -5.69 and -0.509
